Sampled rows, rich in hits. Any-hit rate of the full collection: about 7.9%.
HT1080 IDH1KD tx – toxicity to HT-1080 IDH1 knockdown cells (counter line); HT-1080 IDH1 knockdown viability, ATP luminescence, 48 h; 2% of 360,000 active; Potency, µM (doses to about 46.1 µM), inactives show top-dose activity, negative = toxicity, hits mostly cytotoxic;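 also: 0% = DMSO wells and -100% = cell-free medium wells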
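% activity derives from luminescence (CellTiter-Glo), normalised to DMSO and no-cell wells. HT-1080-IDH1KD cells, 750/well, had 48 h compound exposure at 37 °C.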
KB-3-1 tox – KB-3-1 parental cell cytotoxicity. 1.4% of 400,000 active. Potency, µM (top dose mostly 46.1 µM), most hits filed as cytotoxic. KB-3-1 viability, CellTiter-Glo ATP luminescence, 72 h. AID 1347075; also: % is scaled to controls: 0 for no effect and ±100 for the full control effect; nearly all actives have a fitted effect of over 60% in size
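Here the drug-naive KB-3-1 line serves as comparator for MDR sub-line selectivity; cells received compound titrations, 72 h at 37 °C, then CellTiter-Glo readout.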
MCF10A rerep – inducers of DNA re-replication in MCF 10A breast cells. AID 624296. 2.9% of 350,000 active. MCF 10A DNA re-replication, Hoechst nuclear intensity, 48 h. Potency, µM (top dose mostly 46.1 µM), for inactives: top-dose activity, positive = re-replication, actives largely listed as activators; also: % of control where 0% means no effect; nearly all actives have a fitted effect of over 50% in size
HT1080NT lethal – kills 2HG-producing HT-1080-NT fibrosarcoma cells | AID 686970 | HT-1080-NT fibrosarcoma viability, CellTiter-Glo ATP luminescence, 48 h | Potency, µM (top dose mostly 46.1 µM), for inactives: top-dose activity, negative = less viability, actives largely listed as cytotoxic | 1.6% of 360,000 active;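 also: NT is the 2HG producing partner of a matched IDH1 knockdown line; 0% = DMSO-treated cells and -100% = media-only wells without cells; nearly all actives have a fitted effect of over 55% in size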
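Compounds were tested in concentration-response format on HT-1080-NT cells for 48 hours at 37 degrees C. Cell viability came from CellTiter-Glo luminescence; curves were classified by r2, response magnitude and activity.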
KB-V1 cytotox – KB-V1 MDR subline cytotoxicity; KB-V1 MDR cells viability, CellTiter-Glo, 72 h; 3.4% of 400,000 active; Potency, µM (highest dose often 46.1 µM), most hits filed as cytotoxic; also: % is scaled to controls: 0 for no effect and ±100 for the full control effect; nearly all actives have a fitted effect of over 60% in size
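qHTS viability screen in drug-selected KB-V1 MDR cells: 72 h compound treatment at 37 degrees C, ATP luminescence end point.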
SW480 rereplic – induces DNA re-replication in SW480 colon adenocarcinoma cells. Potency, µM (highest dose often 46.1 µM), without a hit: top-dose re-replication activation, actives largely listed as activators. SW480 DNA re-replication, Hoechst DNA content imaging, 48 h. 1.8% of 340,000 active. AID 624297; also: % of control where 0% means no effect; nearly all actives have a fitted effect of over 55% in size
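Compounds, transferred as 23 nL by pin tool, were incubated with cells for 48 hr; DNA content per nucleus was then quantified by Hoechst staining and fluorescence plate imaging.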
* = called active by the depositor; i = inactive; ? = inconclusive; . = no result shown. Calls follow the shape of the dose curve; as a rule, active = well fitted curve in the direction sought with a large enough effect; inconclusive = small, poorly fitted or top-dose-only effect, or another doubt; inactive = no such curve, though single readings can be large; an effect the other way counts as inactive or inconclusive. Potency is read from the fitted curve at half-maximal effect.

SMILES	HT1080 IDH1KD tx	KB-3-1 tox	MCF10A rerep	HT1080NT lethal	KB-V1 cytotox	SW480 rereplic
CCOc1cc(-c2ccc(OC(=O)c3ccc(OC)cc3)c(OC)c2)cc(=O)c2c(C)oc(C)c12	.	i	.	.	?	.
COc1ccccc1C(C)NC(=O)CCC(=O)N1CCN(S(=O)(=O)c2ccc(Cl)cc2)CC1 (stereo not given)	-10%	?	4%	-9%	18µM*	8%
CSc1ncc(C(=O)Nc2cccc(C)c2C)c(-c2ccccc2)n1	.	i	.	.	i	.
Cc1ccc(-n2ncc3c(NCCO)ncnc32)cc1Cl	.	i	.	.	5.8µM*	.
CCNC(=O)c1cc2c(=O)n3cccc(C)c3nc2n(Cc2ccc(C)cc2)c1=N	-7%	?	?	-8%	?	2.1µM*
CN1CCC(Nc2ncc3ncnc(Nc4ccc(F)c(Cl)c4)c3n2)CC1	.	.	3.3µM*	.	.	13µM*
O=C(c1cc(Br)ccc1O)N(Cc1ccco1)Cc1cccs1	.	?	.	.	i	.
O=C(N/N=C/c1ccc([N+](=O)[O-])o1)C(O)c1ccccc1 (stereo not given)	-27%	?	12µM*	?	i	?
Cc1cccc(C(=O)Nc2nc(C)c(C(=O)Nc3ccc4c(c3)CCC4)s2)c1	?	?	-7%	11µM*	?	-4%
CCCCCCCCOC(=O)C[N+](C)(C)C/C=C(/C)Cl	-14%	i	7%	-4%	?	-2%
CCCCn1c(=N)n(CCOc2ccc(C)cc2)c2ccccc21	?	?	?	?	?	18µM*
Cc1nc2nc(C(F)(F)F)[nH]c2nc1C	3%	i	.	2%	i	.
CC1(C)C2([N+](=O)[O-])CN(CCO)CC1([N+](=O)[O-])CN(CCO)C2	2%	i	-3%	-6%	i	3%
CCCc1cc(=O)[nH]c(SCC(=O)NC(=O)NC2CCCC2)n1	-14%	?	-1%	0%	4.1µM*	-3%
Cc1ccc(-n2nc3c(N4CCC(C(=O)NCc5ccccc5C)CC4)nnc(C)c3c2C)cc1	8.2µM*	?	?	7.3µM*	?	118%
CCOc1ccc(CNC(=O)CCS(=O)(=O)c2cc3c4c(c2)CCN4C(=O)CC3)cc1OC	.	i	.	.	i	.
Cn1nc(C(C)(C)C)cc1NC(=O)C1(C)CCN1C(=O)CC(c1ccccc1)c1ccccc1 (stereo not given)	-6%	i	.	6%	i	.
Cc1ccc(Cl)cc1NC(=O)c1ccccc1OCC(=O)Nc1ccc(Cl)cc1	-6%	i	9.2µM*	?	i	-31%
O=C(CCN1C(=O)c2ccccc2C1=O)N1CCN(Cc2ccc(Cl)cc2Cl)CC1	2%	i	16%	1%	15µM*	5%
CCN(CC)C(=O)c1sc(NC(=O)c2cccnc2)c(C(=O)OC)c1C	7%	i	-2%	5%	i	-5%
Cc1cccc(NC(=O)c2cc3n(n2)C(C(F)(F)F)CC(c2ccc4c(c2)OCO4)N3)c1 (stereo not given)	?	i	3%	?	12µM*	9%
O=C(CNC(=O)c1ccccc1)OC(C(=O)O)c1ccc(F)cc1 (stereo not given)	-1%	i	.	15%	i	.
CC(C)C1C(=O)N(Cc2cn(CCC3OCCO3)nn2)CCS(=O)(=O)N1Cc1ccc(-c2ccc(F)cc2)cc1 (stereo not given)	-22%	i	.	-18%	i	.
O=C(O)Cc1ccc(C(=O)c2ccc(Cl)cc2Cl)s1	19%	i	1%	6%	i	-2%
COC(=O)c1sccc1S(=O)(=O)N(CC(=O)Nc1cccc(C)c1C)c1ccc(C)c(C)c1	.	?	.	.	i	.
COC(=O)c1sc2ccccc2c1NC(=O)c1ccc(S(=O)(=O)N2CCCCC2C)cc1 (stereo not given)	-5%	i	17%	-2%	16µM*	3%

Bioassay records as filed in PubChem.
